# Assay results taken from PMC4336329 (PLoS ONE, 2015).
# Screen size: about 310,000 compounds; about 14,000 (4.5%) showed an effect of 50% or more. The effect is printed as a negative number. What follows is part of a selection rich in strong results, with near analogues and random picks from the rest.
# Biological target: human ether-à-go-go-related gene (hERG) potassium channel (human, UniProt Q12809)
# Experiment: primary screen, population patch clamp on CHO cells stably expressing hERG; higher = less effect of the substance
# 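Also: peak tail current of the secondary pulse compared with the same well before compound.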
# human ether-à-go-go-related gene (hERG) potassium channel, sequence (Q12809 whole entry, looked up): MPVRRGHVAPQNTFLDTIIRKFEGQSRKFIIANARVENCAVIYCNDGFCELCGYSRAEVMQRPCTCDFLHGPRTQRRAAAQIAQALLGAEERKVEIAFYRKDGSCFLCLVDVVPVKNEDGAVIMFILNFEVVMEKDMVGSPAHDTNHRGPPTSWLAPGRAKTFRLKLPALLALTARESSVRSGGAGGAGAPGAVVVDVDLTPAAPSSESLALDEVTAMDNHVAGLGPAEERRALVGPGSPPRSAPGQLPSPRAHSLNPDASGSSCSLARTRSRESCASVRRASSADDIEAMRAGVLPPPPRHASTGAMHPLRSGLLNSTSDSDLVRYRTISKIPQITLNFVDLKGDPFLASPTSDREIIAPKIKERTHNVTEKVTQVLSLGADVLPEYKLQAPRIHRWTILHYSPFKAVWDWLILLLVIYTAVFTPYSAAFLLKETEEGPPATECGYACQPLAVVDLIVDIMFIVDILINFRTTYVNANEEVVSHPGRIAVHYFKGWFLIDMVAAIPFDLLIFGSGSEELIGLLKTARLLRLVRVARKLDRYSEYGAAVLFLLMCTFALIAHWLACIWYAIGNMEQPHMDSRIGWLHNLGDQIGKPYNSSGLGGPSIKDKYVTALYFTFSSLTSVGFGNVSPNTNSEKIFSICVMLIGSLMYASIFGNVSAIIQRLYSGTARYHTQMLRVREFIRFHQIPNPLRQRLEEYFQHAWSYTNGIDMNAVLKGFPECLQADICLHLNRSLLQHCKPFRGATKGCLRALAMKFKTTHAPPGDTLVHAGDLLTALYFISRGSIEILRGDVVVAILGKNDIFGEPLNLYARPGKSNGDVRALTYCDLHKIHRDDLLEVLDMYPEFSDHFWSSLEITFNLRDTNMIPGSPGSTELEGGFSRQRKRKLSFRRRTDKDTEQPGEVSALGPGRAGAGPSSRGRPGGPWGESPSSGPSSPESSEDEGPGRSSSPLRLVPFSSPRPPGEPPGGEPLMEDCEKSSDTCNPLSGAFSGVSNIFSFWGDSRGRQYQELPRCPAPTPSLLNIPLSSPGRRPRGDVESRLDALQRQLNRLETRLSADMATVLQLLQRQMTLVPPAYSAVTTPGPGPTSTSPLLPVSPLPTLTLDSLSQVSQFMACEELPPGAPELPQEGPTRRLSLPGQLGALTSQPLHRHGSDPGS
row,Compound,"hERG current change (%, negative = inhibition) at 10uM [%]"
1,COc1ccc(N2CCN(C3CCCN(Cc4ccccc4OCCO)C3)CC2)cc1 (stereo not drawn),-24.1
2,Cc1cc(C)n2cc(CSc3nncn3C)nc2n1,17.2
3,CCOC(=O)C(CC)Sc1nc2c(c(=O)[nH]c(=O)n2C)n1C/C=C(/C)Cl (stereo not drawn),-82
4,C[C@@H](NC(=O)[C@@H]1Cc2ccccc2CN1)C(=O)Nc1ccc2c(c1)OCCO2,3.19
5,O=C(C1=C(O)C(=O)N(c2ncccn2)C1c1cccs1)c1ccco1 (stereo not drawn),14.3
6,O=C(CN1CCN(Cc2ccc(Cl)cc2)CC1)N/N=C/c1cccc(F)c1,-69.2
7,Cc1nn(Cc2ccccc2Cl)c(C)c1C(=O)OCC(=O)N1CC(C)OC(C)C1 (stereo not drawn),1.43
8,COc1ccc(/C=C2/CCc3ccccc3C2=O)cc1CN1CCOCC1,-59.6
9,O=C(CN1C(=O)c2ccccc2C1=O)Nc1cc(C(=O)O)cc(C(=O)O)c1,7.72
10,Nc1c(C(=O)NCCN2CCOCC2)c2nc3ccccc3nc2n1Cc1ccco1,-68.8
11,CCOC(CNC(=O)c1ccc2c(c1)ncn2-c1ccccc1OC)OCC,2.14
12,O=C(Nc1ccc(S(=O)(=O)Nc2ncccn2)cc1)C12CC3CC(CC(C3)C1)C2,13.4
13,CCN1CCN(C(CNS(=O)(=O)c2ccc(OC)c(C)c2)c2cccnc2)CC1 (stereo not drawn),-70.2
14,COc1ccc(N2CCN(C3CC(=O)N(C)C3=O)CC2)cc1 (stereo not drawn),17.4
15,O=C(NNC(=O)c1ccco1)c1cccc(Br)c1,0.684
16,CCCCn1c(NC(=O)c2ccc(F)cc2)c(C#N)c2nc3ccccc3nc21,6.88
17,CCCCCc1nc2ccccc2c(=O)n1-c1ccccc1[N+](=O)[O-],-24.5
18,O=C(NNC1=C(C(=O)C(F)(F)F)CCC1)c1cccc(Cl)c1,7.77
19,O=C1c2ccccc2N(Cc2ccc(Cl)cc2)C2=NCCN12,-13.5
20,Cn1c(=O)n(CC(=O)O)c(=O)c2c1nc1n2CCCN1CCc1ccccc1,13.6
21,Cn1c(Br)nc2c1c(=O)n(CC(O)COc1ccccc1)c(=O)n2C (stereo not drawn),-1.54
22,COc1ccc(C(CCNCc2ccc(N(C)C)cc2)c2ccccc2OC)cc1 (stereo not drawn),-71.1
23,Cl.Cn1c(=N)n(CC(O)c2ccccc2)c2ccccc21 (stereo not drawn),-26.3

row,Compound,"hERG current change (%, negative = inhibition) at 10uM [%]"
1,N#CC1(c2nc3ccccc3[nH]2)CC1c1ccc2c(c1)OCO2 (stereo not drawn),0.101
2,O=C1CC[C@@H](CN(Cc2ccccn2)Cc2nc(Cc3cccc(C(F)(F)F)c3)no2)N1,-48.4
3,O=C(COC(=O)CCC(=O)c1cccs1)NC1CCCCC1,1.55
4,Cc1ccc(S(=O)(=O)n2cnc3cc([N+](=O)[O-])ccc32)cc1C,-19.9
5,O=C(Cc1nnc(NC(=O)c2ccccc2)s1)N/N=C\c1ccc(O)c(O)c1,23.4
6,CCOC(=O)N1CCC(NC(=O)CC2C(=O)NCCN2Cc2ccccc2)CC1 (stereo not drawn),-1.48
7,Cc1cc(C)nc(N/N=C/c2cn[nH]c2-c2ccccc2)n1,-6.34
8,CC1(C)Cc2cccc(OCC(=O)N3CCN(c4cccc(Cl)c4)CC3)c2O1,-4.1
9,Cc1ccc(S(=O)(=O)NCCNC(C)c2ccc(Br)cc2)cc1 (stereo not drawn),-42.5
10,O=C(Nc1ccc(N2CCN(C(=O)c3ccccc3)CC2)c(Cl)c1)c1ccc(Br)o1,-58.2
11,COc1ccc(S(=O)(=O)Cc2ccc(C(=O)N3CCN(Cc4ccccc4)CC3)o2)cc1,-33.1
12,Cc1ccc(NC(=O)c2ccc(NCCCN3CCC(C)CC3)c([N+](=O)[O-])c2)c(C)c1,-19.4
13,CCN(CC)C(=O)Cn1cc(C(=O)C(=O)N2CCN(c3ccc(OC)cc3)CC2)c2ccccc21,16.1
14,CCSc1nnc2n1C(C)(C)Cc1ccccc1-2,0.0135
15,COc1ccccc1N1CCN(C(=O)CSc2nnc3c4ccccc4nc(Cc4ccccc4)n23)CC1,-4.18
16,CCN1CCN(CCOCCOc2ccccc2-c2ccccc2)CC1.O=C(O)C(=O)O,-35.6
17,Cc1cccc(NC(=O)CSc2nc3nc(C)cc(C)c3c(=O)[nH]2)c1,4.65
18,CCOC(=O)CN1CCC(c2cc(-c3ccc(Cl)cc3)n[nH]2)CC1,-12.5
19,COc1ccc(C(=O)C2CCCN(Cc3cn[nH]c3-c3ccccc3)C2)cc1OC (stereo not drawn),-74
20,COCCCN(C(C)=O)c1nc(-c2ccccc2)cs1,-23.4
21,CCN(CCC(=O)Nc1ccc(Br)c(C)c1)Cc1ccccc1.Cl,-36.8
22,CCN(CC)CCNC(=O)c1c(C)oc2cc(Br)c(OC)cc12,-32.1
23,COc1ccc(OC)c2sc(N(CCCN(C)C)C(=O)c3ccc(S(=O)(=O)N4CCc5ccccc5C4)cc3)nc12.Cl,-8.54

row,Compound,"hERG current change (%, negative = inhibition) at 10uM [%]"
1,O=C(COc1ccc(Cl)cc1)N(Cc1cccs1)C1CCS(=O)(=O)C1 (stereo not drawn),-48.1
2,CCN(CC)CCN(C(=O)c1ccc2ncsc2c1)c1nc2cc3c(cc2s1)OCO3.Cl,-61.8
3,CCN(C(=O)Cn1cnc2cc([N+](=O)[O-])ccc2c1=O)C1CCS(=O)(=O)C1 (stereo not drawn),1.53
4,CC(=NCCC1=CCCCC1)c1c(O)n(-c2ccccc2)c(=O)[nH]c1=O,4.58
5,CCN(CC)CCC(c1ccc(N(C)C)cc1)c1c(OC)cc(OC)c2ccc(=O)oc12 (stereo not drawn),-11.7
6,COc1ccc(NC(=O)COC(=O)C2CC2)c(OC)c1,-0.146
7,O=C(Nc1ccc(NC(=O)c2ccc3c(c2)OCO3)cc1)c1cccc(Cl)c1,24.9
8,CC(C)CC(N)c1cn([C@@H](CCC(=O)O)C(=O)N2CCNCC2)nn1.Cl (stereo partly drawn),17.2
9,CCN1CCc2c(sc(NC(=O)CN3C(=O)c4ccccc4C3=O)c2C(N)=O)C1.Cl,-36.6
10,CC(=O)Nc1ccc(C(=O)OCc2ccc(F)cc2)cc1,-10.9
11,CS(=O)(=O)c1ccccc1C(=O)Nc1cc(Cl)ccc1-n1cncn1,13.4
12,O=C(CCCCl)Nc1nc(-c2ccc3c(c2)OCCO3)cs1,9.6
13,COc1ccc(-n2c3c(c(=O)[nH]c2=O)C(NC(=O)c2ccncc2)(C(F)(F)F)C(=O)N3)cc1 (stereo not drawn),18.1
14,CCc1ccc(-c2nc(CN3CCC(C(=O)N4CCN(c5ccccc5)CC4)CC3)c(C)o2)cc1,-71.3
15,COc1ccc(C(CCNCc2ccc(OC)c(OC)c2)c2ccc(F)cc2)cc1 (stereo not drawn),-71.3
16,Cc1ccnc(NC(=O)c2ccc(Cl)c(S(=O)(=O)N3CCCC3)c2)c1,-15.7
17,CCOC(=O)c1c(NC(=O)COc2ccccc2F)sc2c1CC(C)(C)NC2(C)C,5.17
18,COc1cc(C(=O)NCCOc2ccc(F)cc2)c(Br)c(OC)c1OC,3.42
19,CCN1CCN(C2=C(NS(=O)(=O)c3ccc(Br)cc3)C(=O)c3ccccc3C2=O)CC1,-61.5
20,CC(C)N1CC23C=CC(O2)C(C(=O)OCc2ccccc2)C3C1=O (stereo not drawn),3.29
21,CN1/C(=C\C=Nc2ccccc2)C(C)(C)c2ccccc21,-72.1
22,CN(C)S(=O)(=O)c1ccc2c(c1)C(=O)c1cc(S(=O)(=O)N(C)C)ccc1CC2,7.08
23,CCCCN(C)CCNC(=O)CCn1nc(-c2ccc(Cl)cc2)ccc1=O,-67.1

row,Compound,"hERG current change (%, negative = inhibition) at 10uM [%]"
1,Cc1ccsc1C(=O)NNC(=O)COc1ccccc1Cl,16.9
2,COCCNC(=O)CN1CCN(S(=O)(=O)c2ccc3c(c2)CCCC3)CC1,-7.28
3,COc1cccc(C2C(C(=O)c3cc4ccccc4o3)=C(O)C(=O)N2c2cc(C)on2)c1 (stereo not drawn),7.91
4,O=C(NCC1CCCO1)c1cc2cc(F)ccc2[nH]1 (stereo not drawn),9.11
5,O=C(c1ccccc1[N+](=O)[O-])N1CCC2(CC1)OCCO2,3.53
6,CC12CCC(C(=O)N3CCN(c4ncccn4)CC3)(c3nc4ccccc4nc31)C2(C)C (stereo not drawn),-20.2
7,O=C(CSc1nc2cc(Cl)ccc2s1)NCc1ccc2c(c1)OCO2,0.137
8,COc1cccc(C2C3(C#N)C(N)=NC(OC)(OC)C23C#N)c1 (stereo not drawn),9.01
9,O=C(Cn1cc([N+](=O)[O-])cn1)Nc1ccccn1,16.1
10,Cc1cccc(N(CC(O)CN2CCCC2)S(=O)(=O)c2ccccc2)c1 (stereo not drawn),-57
11,NC(=O)CC(NC(=O)c1cccc(Br)c1)c1ccc(NC2CCC2)c([N+](=O)[O-])c1 (stereo not drawn),-59.8
12,NS(=O)(=O)c1ccc(NCCCn2ccnc2)c([N+](=O)[O-])c1,8.43
13,Cc1cc(C(=O)COC(=O)c2ccc([N+](=O)[O-])o2)c(C)n1CC1CCCO1 (stereo not drawn),-42.5
14,C[C@]12C(=O)N(c3ccc(F)cc3)C(=O)N1[C@@H]1c3ccccc3OC[C@@H]1[C@H]2c1ccccc1,7.01
15,O=C(COC(=O)c1cc(-c2ccccc2Cl)nc2ccccc12)Nc1ncc(C(F)(F)F)cc1Cl,-10.9
16,Cc1cccc(C(=O)NC(=S)N2CCN(C(=S)NC(=O)c3cccc(C)c3)CC2)c1,-0.873
17,O=C1CC(N2CCN(c3ccc(O)cc3)CC2)C(=O)N1Cc1cccs1 (stereo not drawn),-7.15
18,Cc1cnc(C(=O)N2CCCC(N3CCN(c4ccccc4C)CC3)C2)cn1 (stereo not drawn),1.27
19,O=c1c2ccccc2nc(/C=C/c2ccc([N+](=O)[O-])o2)n1CCCO,-51.7
20,CCCc1ccc(OCC(O)CN2CCc3ccccc3C2)cc1.Cl (stereo not drawn),-71.5
21,COC(=O)c1ccc(NC(=O)CS(=O)(=O)Cc2ccccc2)cc1,1.28
